This is an account of results in publication PMC4336329 (PLoS ONE, 2015).

Each structure is given as a SMILES string. Out of some 310,000 compounds screened, about 14,000 (4.5%) showed an effect of 50% or more. Effects have a minus sign here. The entries come from a sample that favours strong results as a whole.
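Note: peak tail current of the secondary pulse compared with the same well before compound.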

Chain of human ether-à-go-go-related gene (hERG) potassium channel (Q12809 whole entry, looked up): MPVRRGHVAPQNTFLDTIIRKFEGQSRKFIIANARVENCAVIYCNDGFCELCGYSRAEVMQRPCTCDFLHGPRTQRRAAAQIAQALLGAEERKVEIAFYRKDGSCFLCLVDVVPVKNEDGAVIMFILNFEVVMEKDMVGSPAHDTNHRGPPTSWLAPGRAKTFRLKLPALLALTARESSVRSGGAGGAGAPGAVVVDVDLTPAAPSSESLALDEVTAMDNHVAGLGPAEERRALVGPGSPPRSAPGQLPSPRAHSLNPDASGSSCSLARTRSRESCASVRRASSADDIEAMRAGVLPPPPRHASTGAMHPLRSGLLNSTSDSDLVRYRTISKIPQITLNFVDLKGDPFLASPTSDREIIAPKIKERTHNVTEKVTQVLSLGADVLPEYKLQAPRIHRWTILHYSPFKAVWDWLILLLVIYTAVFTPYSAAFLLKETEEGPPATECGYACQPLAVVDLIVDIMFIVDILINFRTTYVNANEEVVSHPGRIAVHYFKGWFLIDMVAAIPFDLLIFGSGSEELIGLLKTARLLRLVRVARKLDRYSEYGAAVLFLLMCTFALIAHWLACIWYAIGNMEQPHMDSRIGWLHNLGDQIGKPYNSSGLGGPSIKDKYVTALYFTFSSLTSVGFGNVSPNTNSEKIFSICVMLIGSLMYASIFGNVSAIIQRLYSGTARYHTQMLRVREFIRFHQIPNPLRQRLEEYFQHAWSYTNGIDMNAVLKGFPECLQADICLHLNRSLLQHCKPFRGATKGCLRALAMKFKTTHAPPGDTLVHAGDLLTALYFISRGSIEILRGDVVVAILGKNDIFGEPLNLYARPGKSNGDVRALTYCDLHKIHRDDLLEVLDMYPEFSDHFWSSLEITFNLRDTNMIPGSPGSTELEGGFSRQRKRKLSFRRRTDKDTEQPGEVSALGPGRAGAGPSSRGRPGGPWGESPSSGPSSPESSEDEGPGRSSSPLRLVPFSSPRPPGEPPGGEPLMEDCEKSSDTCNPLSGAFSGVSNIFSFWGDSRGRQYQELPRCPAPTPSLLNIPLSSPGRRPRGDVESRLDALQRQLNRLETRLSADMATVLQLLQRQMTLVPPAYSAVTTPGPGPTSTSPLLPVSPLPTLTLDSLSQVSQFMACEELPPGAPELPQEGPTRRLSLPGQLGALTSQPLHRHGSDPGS

The experiment addresses human ether-à-go-go-related gene (hERG) potassium channel (human, UniProt Q12809). Briefly: primary screen, population patch clamp on CHO cells stably expressing hERG; higher = less effect of the substance.
As to `CCOC(=O)c1c(NC(=O)c2ccccc2C(=O)O)sc2c1CCCC2`, the “hERG current change (%, negative = inhibition) at 10uM” value was 18%.
`O=C(COC(=O)CCC(=O)c1cccs1)NC1CCCCC1`: the “hERG current change (%, negative = inhibition) at 10uM” value is given as 1.55%.
As to `COc1cc(CN2CCN(Cc3ccccc3C(F)(F)F)CC2)cc(OC)c1OC.O=C(O)C(=O)O`, the “hERG current change (%, negative = inhibition) at 10uM” value is -8.28%.
In the case of `COc1cc(C(CCN2CCCC2)c2c(OC)cc(OC)c3ccc(=O)oc23)cc(OC)c1OC` (centres unmarked), the “hERG current change (%, negative = inhibition) at 10uM” value is recorded as -69.2%.
As to `CC(C)(C)n1nnnc1C(c1ccc(Cl)cc1)N1CCSCC1` (centres unmarked), the “hERG current change (%, negative = inhibition) at 10uM” value was -0.553%.
For the molecule `CSC(=NC#N)N1CCN(c2ccc(Cl)cc2)CC1`, the “hERG current change (%, negative = inhibition) at 10uM” value came to -38.3%.
For the molecule `CCCCCN(C(=O)CCC(=O)OCc1ccc(C(C)(C)C)cc1)c1c(N)n(CCCC)c(=O)[nH]c1=O`, the “hERG current change (%, negative = inhibition) at 10uM” value turned out to be -8.09%.
As for `O=S(=O)(NCC(c1ccc2c(c1)OCO2)N1CCOCC1)c1ccc(F)cc1` (centres unmarked), the figure is -6.81%; as for `CSc1ccc(/C=C(\NC(=O)c2ccc(C)cc2)C(=O)Nc2cccc(C)c2)cc1`, 15.6%.
For `CC1CCCCN1CCNC(=O)CCc1nnc2n(Cc3ccccc3)c(=O)c3ccccc3n12` (centres unmarked), the “hERG current change (%, negative = inhibition) at 10uM” value is -51.6%.
As for `C/C(=C\c1ccccc1)CN1CCN(c2ccccc2F)CC1`, the figure is 5.01%; as for `O=c1c2ccccc2nc2n1C(CSc1ccccc1)CS2` (centres unmarked), -19.6%.
Then `Cc1cc(C)n2nc(C(=O)OC(C)C(=O)c3ccccc3)nc2n1` (centres unmarked), with 17.9%; and `CCN1CCN(CC(O)COC(C)C)CC1.Cl` (centres unmarked), with 2.08%.
On to `O=C(N/N=C/c1ccccn1)c1cccc(NC(=O)c2ccccc2Cl)c1`, for which the “hERG current change (%, negative = inhibition) at 10uM” value is listed as -4.9%.
On to `CCCCc1c(O)nc(SCC(=O)N2CCOCC2)n(-c2ccccc2OC)c1=O`, for which the “hERG current change (%, negative = inhibition) at 10uM” value is 7.27%.
`CCc1nnc(NC(=O)c2ccc(S(=O)(=O)N(CC)Cc3ccccc3)cc2)o1`: the “hERG current change (%, negative = inhibition) at 10uM” value is recorded as -12.9%.
On to `Cc1ncc2c(c1OC(=O)c1ccccc1)COC(C)(C)OC2`, for which the “hERG current change (%, negative = inhibition) at 10uM” value was -6.46%.
`CCOC(=O)C1(CCOc2ccccc2)CCN(Cc2ccc3c(c2)OCCO3)CC1`: the “hERG current change (%, negative = inhibition) at 10uM” value is -73.3%.
Then `Cc1ccc(C(=O)N2CCN=C2SCc2ccc([N+](=O)[O-])cc2)cc1C`, with 2.84%; and `CCOC(=O)N1CCN(C(=O)c2cc(COc3cccc(C(F)(F)F)c3)on2)CC1`, with -76.7%; and `O=C(NCCCn1ccnc1)/C(=C/c1ccc(Cl)cc1)NC(=O)c1ccccc1`, with -74.7%.
Regarding `CN(C(=O)COC(=O)c1ccc(Cl)c(S(=O)(=O)N2CCCCC2)c1)C1(C#N)CCCCC1`, the “hERG current change (%, negative = inhibition) at 10uM” value was -57.4%.
Turning to `CCOC(=O)c1ccc(NC(=O)COc2ccccc2OC)cc1`, the “hERG current change (%, negative = inhibition) at 10uM” value is 2.1%.
Then `CCOc1ncccc1C(=O)N1CCN(C(c2ccccc2)c2ccccc2)CC1`, with 5.75%; and `CC(CN1CCN(c2ccccc2)CC1)c1ccccc1` (centres unmarked), with -25.5%; and `COCCCNCCOc1ccc(C(C)(C)c2ccccc2)cc1.O=C(O)C(=O)O`, with -54.5%.
Then `COC(=O)C(O)(c1ccc(NC(=O)c2ccco2)c(OC)c1)C(F)(F)F` (centres unmarked), with -6.24%; and `NC(=O)Nc1ccc(C(=O)OCC(=O)N2CCc3ccccc3C2)cc1`, with 5.29%; and `Cc1[nH]c2ccccc2c1C(=O)CN1CC(C)CC(C)C1` (centres unmarked), with 0.738%.
As to `CC1=CSC2=NC(C(F)(F)F)(C(F)(F)F)NC(=O)N12`, the “hERG current change (%, negative = inhibition) at 10uM” value was determined as -1.5%.
Then `S=C1NCCOCCOCCNC(=S)N2CCOCCOCCN1CCOCCOCC2`, with 5.22%; and `Cc1oc(-c2ccc(Cl)cc2)nc1CSCC(=O)NC1CCN(Cc2ccccc2)CC1`, with -73.1%.
Then `Cn1c2c(c(=O)n1-c1ccccc1)CSCC2`, with 16.5%; and `CCOC(=O)C1CCN(C/C=C/c2ccccc2OC)CC1`, with -20.5%.
Regarding `CCOC(=O)NCN1C(=O)C2C3C=CC(C3)C2C1=O` (centres unmarked), the “hERG current change (%, negative = inhibition) at 10uM” value is -11.9%.
Turning to `CC(NC(=O)c1ccc2ccccc2n1)c1ccccc1` (centres unmarked), the “hERG current change (%, negative = inhibition) at 10uM” value is reported as -6.17%.
Take `Cc1ccc(OCC(=O)N2CCC3(CC2)CC(=O)c2ccccc2O3)cc1`: the “hERG current change (%, negative = inhibition) at 10uM” value is -73.3%.
On to `COc1ccc(C2C(C#N)=C(N)Oc3n[nH]c(C)c32)cc1Cn1cc([N+](=O)[O-])cn1` (centres unmarked), for which the “hERG current change (%, negative = inhibition) at 10uM” value is -14%.
Take `O=C(CN1C2CCCC1CC(NC(=O)c1ccccc1)C2)Nc1ccccc1C(F)(F)F` (centres unmarked): the “hERG current change (%, negative = inhibition) at 10uM” value was 6.14%.
`CCN(CC)c1ccc(S(=O)(=O)N(CC)CC)cc1NC(=O)c1cccnc1`: the “hERG current change (%, negative = inhibition) at 10uM” value is reported as -72.5%.
Regarding `COc1ccc(C(=O)NC2CC3CCCC(C2)N3Cc2ccccc2)cc1OC` (centres unmarked), the “hERG current change (%, negative = inhibition) at 10uM” value is listed as -23.6%.
`CCOC(=O)c1c(C)c(C(=O)Nc2ccc(N(C)C)cc2)c(C)n1CC`: the “hERG current change (%, negative = inhibition) at 10uM” value turned out to be -1.83%.
Consider `COc1ccc([C@H]2CC(=O)C=C(c3ccc4ncccc4c3)C2)cc1`, for which the “hERG current change (%, negative = inhibition) at 10uM” value amounted to -3.25%.
For `Cc1c(NC(=O)CSc2nnc(N)s2)c(=O)n(-c2ccccc2)n1C`, the “hERG current change (%, negative = inhibition) at 10uM” value is listed as -10.4%.
Then `O=C(c1ccc(F)cc1)C1CCN(C(=O)c2ccncc2)CC1`, with -22.4%.
In the case of `O=C(c1ccc(=O)n(Cc2ccccc2)n1)N1CCN(C/C=C/c2ccccc2)CC1`, the “hERG current change (%, negative = inhibition) at 10uM” value was -51.9%.
Consider `CCC(C)NC(=S)Nc1ccc(C(=O)OC)cc1` (centres unmarked), for which the “hERG current change (%, negative = inhibition) at 10uM” value is 15%.
Then `COC(=O)C(Cc1ccccc1)NC(=O)CCc1c[nH]c2ccccc12` (centres unmarked), with -8.09%; and `CC(CC(=O)N1CCN(c2ccccc2)CC1)S(=O)(=O)c1ccc2c(c1)NC(=O)CS2` (centres unmarked), with -34.6%.
In the case of `COc1ccc(/C=C(\NC(=O)c2ccc(C)cc2)C(=O)NCCCn2ccnc2)cc1`, the “hERG current change (%, negative = inhibition) at 10uM” value is -86.4%.
`COc1ccc(CCNC(=O)COc2ccc(-c3ccc(C)cc3)cc2)cc1OC`: the “hERG current change (%, negative = inhibition) at 10uM” value was -9.64%.
`CCOC(=O)C1(Cc2ccccc2C(F)(F)F)CCN(C(C)CSC)CC1` (centres unmarked): the “hERG current change (%, negative = inhibition) at 10uM” value is recorded as -48.2%.
